# Legend:
# Test in all cases: PBM binding z-score (relative to random genomic background probes); higher = stronger binding; sequences stand for … in GC…GCGATTGACAGCGTAGAATGAAGG
# [1] = test system: FXR:RXRa (NR concentration 270 nM, RXRa partner concentration 90 nM)
# Outline: (§1)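 Binding z-scores were set against random background probes. The data came from custom Agilent 4×180K protein-binding microarrays carrying double-stranded probes with 34-nt variable regions, incubated 1 h with ligand-free nuclear receptor dimers. Partner-specific antibodies detected binding, and scanned fluorescence was regression-normalized.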
# [2] = test system: LXRa:RXRa (NR concentration 270 nM, RXRa partner concentration 90 nM)
# Outline: as §1
# [3] = test system: LXRa homodimer (NR concentration 270 nM)
# Outline: as §1
# [4] = test system: LXRb:RXRa (NR concentration 270 nM, RXRa partner concentration 90 nM)
# Outline: as §1
# [5] = test system: LXRb homodimer (NR concentration 270 nM)
# Outline: as §1
# [6] = test system: PPARa:RXRa (NR concentration 270 nM, RXRa partner concentration 90 nM)
# Outline: as §1
# [7] = test system: PPARg:RXRa (NR concentration 180 nM, RXRa partner concentration 90 nM)
# Outline: as §1
# [8] = test system: PPARg:RXRa 270nM:90nM, anti-RXR (NR concentration 270 nM, RXRa partner concentration 90 nM)
# Outline: as §1
# [9] = test system: PPARg:RXRa 30nM:10nM, anti-RXR (NR concentration 30 nM, RXRa partner concentration 10 nM)
# Outline: as §1
# [10] = test system: PPARg:RXRa 90nM:30nM, anti-RXR (NR concentration 90 nM, RXRa partner concentration 30 nM)
# Outline: as §1
# [11] = test system: PPARg:RXRa DBDmut IVT, anti-RXR (DBD mutation: RXRa K156A/R161A, NR concentration 270 nM, RXRa partner concentration 90 nM)
# Outline: as §1
# [12] = test system: PPARg:RXRa IVT, anti-PPARg (NR concentration 270 nM, RXRa partner concentration 90 nM)
# Outline: as §1
# [13] = test system: PPARg DBDmut:RXRa IVT, anti-PPARg (DBD mutation: PPARg1 K132A/R137A, NR concentration 270 nM, RXRa partner concentration 90 nM)
# Outline: as §1
# [14] = test system: PPARg DBDmut IVT, anti-PPARg (DBD mutation: PPARg1 K132A/R137A, NR concentration 270 nM)
# Outline: as §1
# [15] = test system: PPARg homodimer (NR concentration 180 nM)
# Outline: as §1
# [16] = test system: PXR:RXRa (NR concentration 270 nM, RXRa partner concentration 90 nM)
# Outline: as §1
# [17] = test system: PXR homodimer (NR concentration 270 nM)
# Outline: as §1
# [18] = test system: RARa:RXR (NR concentration 270 nM, RXRa partner concentration 90 nM)
# Outline: as §1
# [19] = test system: RARa homodimer (NR concentration 270 nM)
# Outline: as §1
# [20] = test system: RARb:RXRa (NR concentration 270 nM, RXRa partner concentration 90 nM)
# Outline: as §1
Sequence,PBM binding z-score [1],PBM binding z-score [2],PBM binding z-score [3],PBM binding z-score [4],PBM binding z-score [5],PBM binding z-score [6],PBM binding z-score [7],PBM binding z-score [8],PBM binding z-score [9],PBM binding z-score [10],PBM binding z-score [11],PBM binding z-score [12],PBM binding z-score [13],PBM binding z-score [14],PBM binding z-score [15],PBM binding z-score [16],PBM binding z-score [17],PBM binding z-score [18],PBM binding z-score [19],PBM binding z-score [20]
GCGACTGAGGCATCAGCAGGTTACCATAACTTAA,-0.539,-0.504,-0.511,-0.382,-0.493,-0.272,0.31,-0.607,-0.469,-0.443,-0.328,-0.559,-1.15,-0.218,-0.486,-0.397,-0.552,0.102,-0.596,-0.298
TCGAGTAGGTTAGTCGCGGCATTCAGCCAACATA,-0.279,-0.139,-0.606,-0.576,-1.32,0.228,-0.37,0.565,1.03,0.9,1.72,0.971,-0.971,-1.42,-0.911,-0.398,-0.771,-0.208,-0.937,-0.138
CCTCGGAGGACAGAAGGTCACAGCTGTCCGCTTT,2.65,3.33,0.899,2.27,-0.713,3.54,0.989,2.62,-0.00709,1.83,0.643,1.32,-1.36,-2.05,2.05,3.33,-0.204,4.13,1.25,3.77
CTCGAAAGTTCGGTTGAGGTGAGTATACGGATAA,0.279,0.2,-0.166,0.297,-0.341,0.506,-0.114,0.109,-0.0109,0.125,-0.462,0.288,-0.142,0.0612,0.083,1.14,0.236,1.8,-0.11,1.55
ACTAGTTGGTCAGCTGAGGTGACACACAATTCGG,1.58,0.508,-0.0551,0.499,-0.125,1.27,1.16,0.582,-0.235,0.398,1.56,2,0.518,0.422,0.486,0.897,0.101,1.27,-0.129,1.45
TCATATAGGGAAAGGTGAAAGTCGAACGATATGA,0.779,1.31,-0.25,1.43,-0.112,2.68,2.13,3.56,4.47,3.88,2.4,2.31,0.712,0.709,0.702,0.972,0.00313,1.74,0.496,1.78
CCTGCTAGGTCAATGGTCTGCTAAAGCAGCTCGC,2.61,2.26,-0.00615,1.78,-0.252,2.75,2.2,2.86,-0.129,1.83,4.23,3.5,-0.516,-0.86,1.16,0.731,-0.482,1.36,-0.721,3.78
TCTATTAGTTGGAGGGCAACCGACGAGTCCGTTT,0.6,1.06,0.645,0.855,0.753,0.93,-0.158,1.88,3.25,2.33,1.97,0.996,0.0745,-0.289,1.04,1.08,1.11,0.737,0.176,1.35
TCTGGCAGGCCAGAGGGTCACTCAAGAGGTACGG,1.24,1.09,-0.32,1.08,-0.89,2.4,0.868,1.48,0.732,1.23,0.0912,0.182,-0.722,-0.915,0.353,1.59,-0.371,2,-0.717,2.31
ATCTCTAGGTAAGACTCAGTTTAGTGAAGAACGC,0.613,0.734,0.489,0.362,0.843,-0.0694,0.158,0.112,0.213,0.579,2.06,1.06,1.01,0.79,0.494,0.177,0.554,0.162,1.22,0.222
GCTCGTAGGACAAGGTCAGAGCTTTGTCCGTAGA,1.45,1.74,-0.722,1.25,-0.639,2.44,0.258,1.16,-0.473,0.455,0.0127,1.08,-1.37,-1.3,0.722,1.63,-0.493,2.13,-1.71,3.16
GGCACGAGGGCAAAGTTGATAGCATCTGTCGACG,1.44,1.01,-0.378,0.776,-0.874,3.29,6.13,6.24,4.26,6.86,2.51,2.98,-0.61,-0.775,0.977,1.11,0.289,1.56,-0.644,2.54
TCTCGGAGGACCCGAAGGTCAGAGCTTTCCAGAG,0.805,0.637,-0.12,0.902,-1.45,1.69,0.0649,1.18,1.64,1.63,0.809,-0.16,-1.17,-1.31,0.165,1.42,-0.264,1.89,-0.281,2.35
TCTCGGAGGATACGAAGGTCAGAGCTTTCCAGAG,0.399,0.672,-0.0784,0.653,-1.33,1.55,0.177,1.23,1.89,1.51,1.14,0.245,-1.41,-1.19,0.218,1.09,-0.447,1.64,-0.378,2.33
GCGACTGGGACATCAGCAGGTTACCATAACTTAA,-0.41,-0.456,-0.462,-0.188,-0.768,0.248,0.495,-0.264,-0.28,-0.281,1.95,1.18,-0.236,-1.24,-0.146,-0.226,-0.651,-0.109,-0.694,0.0627
TAGCCTAGGTCAGATCGGGCCAGTGTACGCTATA,1.85,0.96,-0.454,0.525,-0.897,1.49,0.36,0.761,-0.533,-0.134,0.622,1.31,-1.37,-0.791,-0.0708,1.18,-1.04,1.19,-1.04,3.04
ATTAGCAGGCCAAGTTTGGGTCACTCAAACAAAG,0.082,0.215,-0.128,0.803,-0.539,1.62,0.124,0.309,-0.279,0.138,0.708,1.31,-0.0201,-0.208,0.531,0.924,0.144,1.97,-0.273,1.83
CAAACTAGGTCAAGGTCAATGTCGGTTTGTGCCA,6.03,5,3.19,4.14,1.08,5.94,9.35,7.99,6.08,8.16,8.55,8.45,5.91,4.78,4.97,4.89,2.16,4.96,2.18,5.03
CGTGCTAGGTCATGGTCAGCTAATCTACAGTATG,3.55,2.46,0.0428,1.84,-0.338,3.36,2.98,2.8,0.471,2.11,4.45,4.25,0.168,-0.51,1.36,1.5,-0.399,2.51,-0.32,3.94
GCCTACGGGTCAAAGGTTATAGCATGAATAGAAT,7.04,5.56,0.447,5.59,-0.175,6.6,10.4,8.66,7.8,9.24,2.12,4.99,1.03,0.485,1.95,6.12,0.219,8.24,0.254,4.34
AGAATGAGGTTACCATAGATCAGGGAAACGCTTG,1.71,6.81,-0.421,3.61,-0.0924,3.14,2.41,2.09,0.706,1.29,3.38,3.18,0.359,0.63,0.136,0.897,0.179,1.54,0.172,1.79
TCGAGTAGTTTAGTCGGGGCATTCAGCCAACATA,-0.125,-0.295,-0.441,0.256,-0.38,0.346,-0.694,0.0847,0.837,0.633,1.24,-0.182,-0.281,-0.699,-0.472,0.139,-0.0137,0.146,-0.408,0.0588
ACTTACGGGTCAACGAGGCTATAGCACGCGTATA,7.11,4.24,0.0789,3.85,0.747,5.82,5.21,4.87,1.81,3.64,3.07,3.98,0.121,1.38,1.92,3.59,0.421,4.16,0.515,4.01
CCGGCTAGGTCAATGGTCAGCTAAAGCAGCTCGC,3.18,1.98,-0.137,1.48,-0.304,2.91,3.63,4.32,1.63,4.03,3.12,2.61,-1.05,-0.801,0.684,0.817,-0.491,1.75,0.248,3.8
TCTGTTAGGTCAGTTGGTCAGCTAACGAGCTGCC,2.18,1.74,0.264,1.37,2.71,1.99,0.27,2.47,3.02,2.76,2.15,3.2,2.86,2.08,1.91,0.988,0.313,1.29,0.814,3.71
TCTTGTAGATCAGCGGGTTAAGAAAGCTGGCCAA,0.495,0.126,-0.31,0.0907,0.392,0.933,-0.329,1.16,2.52,1.99,1.84,0.55,-0.631,0.232,0.0922,0.359,-0.369,0.653,-0.539,0.032
ATCTCTAGGTAACAATTTCAGTGAAAGAGAGGAC,0.775,0.589,0.266,0.374,1.34,0.437,0.734,0.62,0.676,0.649,3.38,2.8,1.3,1.6,0.669,0.204,0.98,0.221,1.81,0.518
CCGAGTCGGTTATGGGGCATTCAGGCAACGGTGA,-0.323,-0.235,-0.49,-0.14,-0.656,0.438,0.463,1.66,-0.306,0.771,0.293,0.608,-1.56,-1.49,0.196,-0.541,-0.48,-0.567,-0.241,0.404

# From the supplement of paper PMC6555819
